PAFAH2 inh = inhibitors of human PAFAH2. Q99487. recombinant PAFAH2, FP-rhodamine activity probe, fluorescence polarization. inhibition, % at 3.39 µM. 0.99% of 340,000 active. AID 492956;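 active = inhibition above the mean over all tested compounds plus 3 SD, cut at about 30% in these data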;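 also: inhibitors block probe labeling of enzyme so polarization drops; 0% = enzyme with DMSO and 100% = wells lacking PAFAH2 protein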
pPAFAH FP inh = pPAFAH (human) enzyme inhibition; Q13093; recombinant pPAFAH, FP-rhodamine probe fluorescence polarization; inhibition, % at 3.39 µM; 1.5% of 330,000 active; AID 463082;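 active = inhibition above the mean inhibition across the screen plus 3 SD, cut at about 25% in these data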;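 also: inhibitors block binding of the rhodamine activity-based probe so polarization drops; 0% = enzyme with DMSO and 100% = wells lacking pPAFAH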
Target sequence (Q13093 whole entry, looked up): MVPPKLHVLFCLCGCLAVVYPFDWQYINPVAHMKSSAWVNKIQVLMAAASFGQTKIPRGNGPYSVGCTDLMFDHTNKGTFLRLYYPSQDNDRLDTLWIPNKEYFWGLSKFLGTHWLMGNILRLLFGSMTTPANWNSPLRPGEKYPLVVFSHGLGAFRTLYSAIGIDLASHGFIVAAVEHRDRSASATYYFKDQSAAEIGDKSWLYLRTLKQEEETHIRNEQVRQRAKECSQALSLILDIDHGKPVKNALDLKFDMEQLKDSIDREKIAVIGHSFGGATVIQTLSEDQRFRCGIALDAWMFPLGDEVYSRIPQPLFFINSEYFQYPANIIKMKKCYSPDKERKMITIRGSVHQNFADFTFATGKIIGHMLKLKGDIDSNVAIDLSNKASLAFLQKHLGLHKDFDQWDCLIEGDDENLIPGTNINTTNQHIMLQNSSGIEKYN
PAFAH1B3 FP inh = blocks human PAF acetylhydrolase 1B catalytic subunit 3; Q15102; recombinant PAFAH1B3, FP-rhodamine probe, fluorescence polarization; inhibition, % at 3.39 µM; 0.28% of 340,000 active;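 active = inhibition above the screen-wide average of all tested compounds plus 3 SD, cut at about 25% in these data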;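 also: 0% = enzyme with DMSO only and 100% = wells lacking PAFAH1B3 protein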
ATG4B inh = ATG4B (human) cysteine protease inhibition; Q9Y4P1; ATG4B cleavage of LC3-PLA2, NBD-HPC fluorescence, 1 h; inhibition, % at 8.33 µM; 0.51% of 340,000 active; in the data active = inhibition above about 40%
DAGLB inhibitor = blocks human DAGLB lipase activity; Q8NCG7; HEK293T DAGLB membrane lysate, EnzChek fluorogenic substrate; inhibition, % at 5.17 µM; 0.059% of 340,000 active; in the data active = inhibition above about 34%;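 also: 0% = enzyme with vehicle and 100% = wells lacking enzyme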
PAFAH1B2 inh = PAFAH1B2 (human) inhibition. recombinant PAFAH1B2, FP-rhodamine activity probe, fluorescence polarization. inhibition, % at 3.39 µM. 1.2% of 340,000 active. AID 492953;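 active = inhibition above the mean of all tested compounds plus 3 SD, cut at about 24% in these data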;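 also: 0% = enzyme with DMSO and 100% = wells lacking PAFAH1B2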
pPAFAH confirm = confirmation of human plasma PAF acetylhydrolase (pPAFAH) inhibitors. AID 463230. inhibition, % at 3.39 µM. recombinant pPAFAH, FP-Rh probe fluorescence polarization. 72% of 2,300 active. shares compounds with pPAFAH FP inh;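 active = mean inhibition of the triplicate above the hit cutoff set for the earlier primary screen, cut at about 25% in these data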;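 also: 0% = enzyme with DMSO and 100% = wells lacking pPAFAH enzyme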
* = called active by the depositor; / = no result given. An excerpt weighted towards active compounds, which were near 3% of everything screened.

SMILES	PAFAH2 inh	pPAFAH FP inh	PAFAH1B3 FP inh	ATG4B inh	DAGLB inhibitor	PAFAH1B2 inh	pPAFAH confirm
COc1ccc(NS(=O)(=O)c2ccc(O)c(NC(=O)c3cc4c(C)nn(-c5ccc(F)cc5)c4s3)c2)cc1	-17.9	36.0*	-36.5	34.2	2.9	-14.6	29.5*
CCN(CC)c1ccc(N=Cc2ccc([N+](=O)[O-])o2)cc1	8.9	43.1*	3.6	3.8	10.7	2.7	16.9
Cc1nc(N)nc(N)c1Oc1ccc(Cl)cc1	-1.4	/	3.8	-6.3	-4.1	7.0	/
Cc1ccc(S(=O)(=O)N2CCCC2=O)c(C)c1N(C)S(C)(=O)=O	3.9	0.2	6.8	-5.5	0.1	0.6	/
Cn1c(=N)n(CC(=O)c2ccc(Br)cc2)c2ccccc21	0.7	34.5*	-6.5	-6.0	-1.2	1.7	5.6
O=C(O)c1[nH]c2ccccc2c1NS(=O)(=O)Cc1ccccc1	-1.7	38.5*	-2.3	3.1	0.3	6.6	6.1
Cc1ccc(N2C(=O)Nc3ccccc3S2(=O)=O)cc1Cl	-6.4	4.0	6.5	-2.8	2.5	1.7	/
Cn1c(=O)cc2c3c(c(N4CCCCC4)ccc31)C(=O)c1ccccc1-2	/	54.5*	/	-1.4	/	/	28.3*
Cc1cccnc1NC(=O)c1ccc(NS(=O)(=O)/C=C/c2ccccc2)cc1	-0.9	0.3	6.6	0.6	2.0	5.8	/
COc1ccc(/C=C/c2ccc3c(Br)ccc(O)c3n2)cc1	3.9	10.7	0.1	5.1	-2.7	1.4	/
Cc1cccc(C)c1NC(=O)CN(C)C(=O)c1cc(S(=O)(=O)N(C)C)ccc1N1CCCC1	2.0	35.3*	7.4	0.1	-4.4	-2.8	3.8
Cc1cc(NC(=O)Cc2cccs2)no1	34.6*	54.1*	9.6	15.9	2.6	2.0	12.0
O=C(c1ccc(Cl)c(S(=O)(=O)N2CCc3ccccc32)c1)N1CCN(c2ccccc2O)CC1	5.2	37.3*	-0.7	5.7	2.6	5.2	19.6
CN1CCN(C(=O)c2cc3sc4ccccc4c3s2)CC1	/	52.0*	/	0.3	/	/	7.1
CCCCn1c(N)c(N(CCOC)C(=O)c2ccc(-c3cccc(C(F)(F)F)c3)o2)c(=O)[nH]c1=O	-9.6	39.1*	0.9	-1.6	2.5	1.9	17.0
CCNS(=O)(=O)c1ccc(NC(=O)Nc2ccccc2OC)cc1	0.1	0.8	0.7	-13.9	-2.9	5.0	/
Cc1c(C(=O)OCC(=O)NC(=O)NC2CCCCC2)cccc1[N+](=O)[O-]	2.6	3.3	1.8	-14.2	-0.2	6.6	/
O=C(NNC(=S)Nc1ccc(Cl)cc1Cl)C1CC1	3.2	3.9	5.2	-9.6	-0.3	6.4	/
CC(C)Cn1cnc2c(SCCc3ccccc3)nc(N)nc21	2.5	/	-3.2	-5.9	-4.0	5.2	/
Cc1cc(C)cc(Oc2cc(NC(=O)c3cn(C)nc3C)cc([N+](=O)[O-])c2)c1	-26.8	-3.4	-8.8	15.2	-3.8	-3.9	/
N#Cc1c(SCC(=O)Nc2nc3ccccc3s2)sc2c(O)cc(=O)[nH]c12	34.5*	40.7*	27.6*	-29.8	17.1	18.8	30.6*
O=C(Nc1ccc(Br)c2ccccc12)c1ccc2ccccc2c1O	47.6*	35.9*	22.2	-9.4	4.3	18.2	51.5*
CSc1oc(-c2ccco2)nc1S(=O)(=O)c1ccc(Br)cc1	3.1	3.5	-2.2	-6.5	-1.7	2.0	/
COc1ccc(OC)c(NS(=O)(=O)c2ccc3[nH]c(=O)[nH]c3c2)c1	/	/	/	/	-1.5	/	/
COc1ccc(S(=O)(=O)Nc2ccccc2C(=O)Nc2nc(-c3ccc(F)cc3)cs2)cc1OC	17.3	15.4	4.5	19.5	6.4	15.6	/
COc1ccc(CCNC(=S)NCc2ccc(Cl)c(Cl)c2)cc1OC	3.9	-1.7	4.5	22.4	0.5	3.7	/
COc1cc(CNc2ccc(N3CCOCC3)cc2)cc(Br)c1OC	5.2	9.9	6.4	3.0	3.0	1.0	/
O=S(=O)(/N=C(/Nc1cccc2ccccc12)c1ccc(F)cc1)c1ccccc1	5.2	7.4	5.1	-8.4	1.4	5.9	/
COc1ccc(C)cc1NC(=O)CCCN1C(=O)C(c2ccccc2)Oc2cccnc21 (stereo not drawn)	4.2	-3.9	0.7	18.1	-7.0	5.1	/
